According to PubChem BioAssay AID1159580 (chemical genetic matrix, 2015):
Several values for one entry are separate records, joined by “and”; a condition that tells them apart may be missing. Equal values may be shown once. Hit rate of the full screen: of about 5,500 compounds, about 2,000 (36%) were called active. Not shown: some 18% with an inconclusive outcome. Cut-off read from the data, not from the text of the source: active = normalized growth mostly below about 0.91 (no sharp cut-off); inconclusive = no clear call, values can overlap the other calls; inactive = mostly above about 0.92. The list shows a part of the results.

Assay: chemical genetic growth profiling, strain panel (AID 1159580);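 note: tested at 20 µM; growth read once vehicle control cultures reached saturation at 30 °C; 1 = growth at the plate median or of vehicle wells; lower values mean less growth of the strain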
Conditions: S. cerevisiae deletion strains, growth OD

Measured: normalized growth

C1CCc2nnnn2CC1
inactive: locus YAL013W, strain DEP1, active compounds read low 1.01 | locus YAL021C, strain ccr4, active compounds read low 1.01 | locus YAL026C, strain drs2, active compounds read low 1.01 | locus YAL030W, strain snc1, active compounds read low 1 | locus YAL040C, strain CLN3, active compounds read low 0.98 | locus YBL061C, strain skt5, active compounds read low 1.01 | locus YBR009C, strain hhf1, active compounds read low 1.01 | locus YBR021W, strain FUR4, active compounds read low 1.01 | locus YBR023C, strain chs3, active compounds read low 1.01 | locus YBR171W, strain sec66, active compounds read low 1.01 | locus YBR229C, strain ROT2, active compounds read low 1.01 | locus YBR231C, strain swc5, active compounds read low 1 | locus YBR279W, strain paf1, active compounds read low 1.01 | locus YCL011C, strain gbp2, active compounds read low 1 | locus YCL016C, strain dcc1, active compounds read low 1 | locus YCL029C, strain bik1, active compounds read low 1.03 | locus YCL061C, strain MRC1 (second series), active compounds read low 1 | locus YCL061C, strain MRC1, active compounds read low 0.998 | locus YCL069W, strain vba3, active compounds read low 1 | locus YCR088W, strain abp1, active compounds read low 1.02 | locus YDL005C, strain med2, active compounds read low 0.999 | locus YDL035C, strain GPR1, active compounds read low 1.01 | locus YDL040C, strain nat1, active compounds read low 1 | locus YDL074C, strain BRE1, active compounds read low 1.03 | locus YDL101C, strain DUN1, active compounds read low 1.03 | locus YDL134C, strain PPH21, active compounds read low 1.01 | locus YDL185W, strain tfp1, active compounds read low 1.01 | locus YDL192W, strain arf1, active compounds read low 1.01 | locus YDR001C, strain nth1, active compounds read low 1.01 | locus YDR069C, strain doa4, active compounds read low 1.01 | locus YDR101C, strain arx1, active compounds read low 1.01 | locus YDR137W, strain rgp1, active compounds read low 1.02 | locus YDR150W, strain NUM1, active compounds read low 1.01 and 1 | locus YDR159W, strain sac3, active compounds read low 1 | locus YDR162C, strain NBP2, active compounds read low 0.994 | locus YDR195W, strain ref2 0.985 | locus YDR297W, strain sur2, active compounds read low 1.02 | locus YDR318W, strain mcm21, active compounds read low 1.02 | locus YDR334W, strain swr1, active compounds read low 1.01 | locus YDR335W, strain msn5, active compounds read low 1.01 | locus YDR363W, strain ESC2, active compounds read low 1.01 | locus YDR388W, active compounds read low 1 | locus YDR392W, strain spt3, active compounds read low 1.03 | locus YDR502C, strain sam2, active compounds read low 1 | locus YEL003W, strain gim4, active compounds read low 1.01 | locus YEL037C, strain rad23, active compounds read low 1 | locus YEL061C, strain CIN8 (second series), active compounds read low 1.01 | locus YEL061C, strain CIN8, active compounds read low 1.01 | locus YER002W, strain NOP16, active compounds read low 1.01 | locus YER015W, strain faa2, active compounds read low 1 | locus YER016W, strain bim1, active compounds read low 1.01 | locus YER110C, active compounds read low 1.02 | locus YER111C, strain swi4, active compounds read low 1 | locus YER155C, strain BEM2 (second series), active compounds read low 1.02 | locus YER155C, strain BEM2, active compounds read low 1 | locus YER167W, strain BCK2, active compounds read low 1 | locus YFR010W, strain ubp6, active compounds read low 1.01 | locus YGL078C, strain dbp3, active compounds read low 1 | locus YGL086W, strain mad1, active compounds read low 0.99 | locus YGL173C, strain kem1, active compounds read low 1.02 | locus YGL227W, strain vid30, active compounds read low 1 | locus YGL240W, strain doc1, active compounds read low 1.01 | locus YGL248W, strain PDE1, active compounds read low 1.01 | locus YGL253W, strain hxk2, active compounds read low 1 | locus YGR078C, strain PAC10, active compounds read low 1 and 1.03 | locus YGR135W, strain pre9, active compounds read low 1.03 | locus YGR229C, strain SMI1, active compounds read low 0.969 and 1.01 | locus YGR252W, strain gcn5, active compounds read low 0.941 | locus YHR013C, strain ard1, active compounds read low 1.02 | locus YHR027C, strain rpn1, active compounds read low 1.01 | locus YHR030C, strain SLT2, active compounds read low 1.01 and 0.966 | locus YHR079C, strain IRE1 (second series), active compounds read low 1.02 | locus YHR079C, strain IRE1, active compounds read low 0.964 | locus YHR094C, strain hxt1, active compounds read low 1.01 | locus YHR129C, strain ARP1, active compounds read low 1.02 | locus YHR142W, strain chs7, active compounds read low 1.01 | locus YHR200W, strain rpn10, active compounds read low 1.01 | locus YIL066C, strain RNR3, active compounds read low 1.02 | locus YIL073C, strain SPO22, active compounds read low 1.01 | locus YIL125W, strain kgd1, active compounds read low 1 | locus YIR030C, strain dcg1, active compounds read low 1.01 | locus YJL092W, strain hpr5, active compounds read low 1 | locus YJL095W, strain BCK1 (second series), active compounds read low 1 | locus YJL095W, strain BCK1, active compounds read low 1.02 and 0.967 | locus YJL115W, strain asf1, active compounds read low 0.993 | locus YJL129C, strain trk1, active compounds read low 1.01 | locus YJL134W, strain LCB3, active compounds read low 1.01 | locus YJL154C, strain vps35, active compounds read low 1 | locus YJL164C, strain tpk1, active compounds read low 1 | locus YJL166W, strain qcr8, active compounds read low 1.01 | locus YJL168C, strain set2, active compounds read low 1.01 | locus YJL187C, strain SWE1 (second series), active compounds read low 1.04 | locus YJL187C, strain SWE1, active compounds read low 1.02 | locus YJR043C, strain POL32, active compounds read low 1.01 | locus YJR066W, strain TOR1, active compounds read low 0.921
